For eight compounds, growth results are on record in PubChem BioAssay (NCI).

The panel holds about 83,000 compounds, 20% with a hit somewhere; the sample as a whole holds those more often.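 A percent growth of 40 corresponds to 60% growth inhibition; 0 means no net growth; -100 means all cells died. Active threshold: below 10.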 Unmarked numbers belong to inactive results. Calls of active or inactive are those of the source.

Test systems include NCI-H226 lung; NCI-H322M lung; HOP-62 NSCLC; NCI-H460 lung; HOP-92 NSCLC; NCI-H522 lung; A549/ATCC NSCLC; 786-0 renal; DU-145 prostate; K-562 leukemia; MALME-3M melanoma; MDA-MB-231 breast; RXF 393 renal; SF-268 CNS; SF-295 CNS; SF-539 CNS; UACC-257 melanoma; M14 melanoma; COLO 205 colon.
Holding throughout (assay): NCI-60 one-dose screen, 48 h (100 = growth as untreated, 0 = no growth, -100 = all killed)
Holding throughout (conditions): 10 µM unless noted

As for `CC[C@H](CC[C@@H](C)[C@H]1CC[C@H]2[C@@H]3CC[C@@H]4CC(=O)/C(=C\c5ccncc5)C[C@]4(C)[C@H]3CC[C@]12C)C(C)C`, the growth in the assay on NCI-H226 lung is 103%; in the assay on NCI-H322M lung it was 98.3%; with HOP-62 NSCLC, 99.3%; in the assay on NCI-H460 lung, 109%; in the assay on HOP-92 NSCLC it was 91.5%; in the assay on NCI-H522 lung, 95.3%. Also, the growth in the assay on A549/ATCC NSCLC was 99.2%; with 786-0 renal, 95.7%; in the assay with DU-145 prostate it was 109%; with K-562 leukemia it was 97%; in the assay with MALME-3M melanoma it was 100%; in the assay with MDA-MB-231 breast it was 104%. The growth in the assay on RXF 393 renal is 109%; in the assay with SF-268 CNS, 107%; with SF-295 CNS, 99.2%; with SF-539 CNS, 103%; with UACC-257 melanoma, 106%; in the assay with M14 melanoma, 104%.

For the compound `CCOC(=O)c1c2c(n3c1NCC3)-c1ccccc1C2=O`, the growth in the assay on NCI-H322M lung is 105%; in the assay on HOP-62 NSCLC, 102%; in the assay on NCI-H460 lung it was 107%; with HOP-92 NSCLC, 84%; in the assay with NCI-H522 lung it was 36.2%; with A549/ATCC NSCLC, 101%. For the same compound, the growth is 94.3% with 786-0 renal; 110% in the assay with COLO 205 colon; 100% in the assay on DU-145 prostate; 87.3% in the assay with K-562 leukemia; 89.9% with MALME-3M melanoma; 107% in the assay on MDA-MB-231 breast. For the same compound, the growth in the assay with RXF 393 renal was 102%; in the assay on SF-268 CNS, 99.6%; with SF-295 CNS, 96%; with SF-539 CNS, 93.7%; with UACC-257 melanoma it was 95.7%; in the assay with M14 melanoma it was 104%.

With `COc1cc2nc(Nc3cccc(F)c3)nc(Nc3cc(C)[nH]n3)c2cc1OC`, the growth with NCI-H226 lung is -49.4% [20 µM] (active); in the assay with NCI-H322M lung, -100% [20 µM] (active); in the assay with HOP-62 NSCLC, -53.2% [20 µM] (active); in the assay with NCI-H460 lung, -69.7% [20 µM] (active); in the assay with HOP-92 NSCLC, -88.9% [20 µM] (active); with NCI-H522 lung, -42% [20 µM] (active). The growth was -55% [20 µM] (active) in the assay on A549/ATCC NSCLC; -81.8% [20 µM] (active) in the assay on 786-0 renal; -60.9% [20 µM] (active) in the assay on COLO 205 colon; -94.7% [20 µM] (active) with DU-145 prostate; -31.1% [20 µM] (active) with K-562 leukemia; -98.1% [20 µM] (active) in the assay on MALME-3M melanoma. The growth in the assay on MDA-MB-231 breast was -98.6% [20 µM] (active); in the assay on RXF 393 renal, -88.7% [20 µM] (active); in the assay on SF-268 CNS, -69.9% [20 µM] (active); in the assay on SF-295 CNS, -92.1% [20 µM] (active); in the assay on SF-539 CNS, -100% [20 µM] (active); in the assay with UACC-257 melanoma, -62.4% [20 µM] (active). Besides, the growth in the assay on M14 melanoma is -91.4% [20 µM] (active).

`COc1cc(-c2nc(SCCC(C)C)nc(N3CCOCC3)c2C#N)cc(OC)c1OC`: the growth is 106% in the assay on NCI-H226 lung; 91.2% in the assay with NCI-H322M lung; 28.6% with HOP-62 NSCLC; 12.2% in the assay on NCI-H460 lung; 81.9% with HOP-92 NSCLC; 65.8% in the assay on NCI-H522 lung. Also, the growth in the assay with A549/ATCC NSCLC is 22.4%; with 786-0 renal, 66%; in the assay on COLO 205 colon, 63.8%; in the assay with DU-145 prostate it was 41.6%; in the assay on K-562 leukemia, 74.5%; with MALME-3M melanoma, 92.3%. In addition, the growth in the assay with MDA-MB-231 breast is 68.5%; in the assay on RXF 393 renal it was 101%; with SF-268 CNS, 40.3%; in the assay on SF-295 CNS it was 98.9%; in the assay on SF-539 CNS, 55.5%; in the assay on UACC-257 melanoma, 95.8%. Further, in the assay with M14 melanoma, the growth is 96%.

Turning to `CN1CCN(Cc2cc(NC(=O)c3cccc(C#Cc4cccc5[nH]nc(N)c45)c3)cc(C(F)(F)F)c2)CC1`, the growth in the assay with NCI-H226 lung was 24.6%; in the assay on NCI-H322M lung, 35.9%; in the assay with HOP-62 NSCLC it was 42.4%; with NCI-H460 lung it was -20.9% (active); with HOP-92 NSCLC, -28.4% (active); in the assay on NCI-H522 lung, 20.9%. Besides, the growth was 27.9% in the assay with A549/ATCC NSCLC; 24.9% in the assay with 786-0 renal; -35.3% (active) in the assay on COLO 205 colon; 33.9% in the assay with DU-145 prostate; -42.3% (active) in the assay with K-562 leukemia; -54.7% (active) with MALME-3M melanoma. In addition, the growth in the assay on MDA-MB-231 breast was -31% (active); in the assay with RXF 393 renal it was -9.77% (active); with SF-268 CNS, 40.5%; with SF-295 CNS, 26.3%; with SF-539 CNS, -55.6% (active); in the assay on UACC-257 melanoma, 57.8%. Also, in the assay with M14 melanoma, the growth is -53.1% (active).

Take `Fc1ccc2c(c1)c(-c1nc(-c3c[nH]c4ncccc34)cs1)cn2CCCN1CCOCC1`: the growth is 59.3% with NCI-H226 lung; 80.9% in the assay with NCI-H322M lung; 49.9% with HOP-62 NSCLC; 37.8% with NCI-H460 lung; 23.5% with HOP-92 NSCLC; 41.3% in the assay with NCI-H522 lung. The growth in the assay with A549/ATCC NSCLC was 42.6%; in the assay with 786-0 renal it was 57.3%; in the assay on COLO 205 colon, 18.1%; in the assay with DU-145 prostate, 79.8%; in the assay with K-562 leukemia, 1.71% (active); in the assay on MALME-3M melanoma it was 59.2%. Further, the growth in the assay on MDA-MB-231 breast was 36%; with RXF 393 renal it was 39.5%; in the assay with SF-268 CNS, 50.8%; in the assay on SF-295 CNS it was 27.5%; in the assay on SF-539 CNS, 67.3%; in the assay on UACC-257 melanoma it was 83%. In the assay with M14 melanoma, the growth is 34.7%.

For the compound `COC(=O)Cc1nc(C#N)c(N(C)C)o1`, the growth was 96.3% in the assay with NCI-H226 lung; 97.2% in the assay on NCI-H322M lung; 96.7% with HOP-62 NSCLC; 101% in the assay with NCI-H460 lung; 95.9% in the assay on HOP-92 NSCLC; 90.3% in the assay with NCI-H522 lung. For the same compound, the growth in the assay with A549/ATCC NSCLC was 95.8%; in the assay with 786-0 renal, 97.6%; with COLO 205 colon, 104%; in the assay on DU-145 prostate, 112%; in the assay on K-562 leukemia it was 91.1%; with MALME-3M melanoma it was 105%. Besides, the growth in the assay with MDA-MB-231 breast was 100%; in the assay on RXF 393 renal, 106%; in the assay on SF-268 CNS it was 94.8%; in the assay on SF-295 CNS, 100%; with SF-539 CNS it was 99%; in the assay on UACC-257 melanoma, 95.7%. Also, the growth in the assay on M14 melanoma was 103%.

Regarding `CCCCCCCCCCCCCCCCCCOc1ccccc1CC(=O)NCC[N+]1(C)CCOCC1`, the growth is 69.2% with NCI-H226 lung; 65.2% in the assay on NCI-H322M lung; 53% with HOP-62 NSCLC; 45.7% in the assay on NCI-H460 lung; -2.9% (active) in the assay on HOP-92 NSCLC; 30.8% with NCI-H522 lung. Besides, the growth in the assay with A549/ATCC NSCLC is 55.6%; in the assay on 786-0 renal it was 2.4% (active); in the assay with COLO 205 colon, 37.6%; in the assay with DU-145 prostate, 65.5%; in the assay with K-562 leukemia, 15.7%; with MALME-3M melanoma, 58.9%. Further, the growth is 54.1% in the assay on MDA-MB-231 breast; -39.4% (active) in the assay with RXF 393 renal; 41.5% in the assay on SF-268 CNS; 62.8% with SF-295 CNS; 54.5% in the assay on SF-539 CNS; 99.4% in the assay on UACC-257 melanoma. In the assay with M14 melanoma, the growth was 69.6%.
